Screening data: PubChem BioAssay, National Center for Advancing Translational Sciences (NCATS)
Tb PFK block – blocks T. brucei phosphofructokinase | O15648 | T. brucei PFK, ADP-Glo luminescence | Potency, µM (titrated, usually from 57.5 µM), without a hit: at the top dose activity, negative = inhibition, actives largely listed as inhibitors | 330,000 compounds, 0.17% hits | AID 485367;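 note: 0% = uninhibited 1x PFK enzyme wells and -100% = no-enzyme wells; nearly all actives have a fitted effect of over 60% in size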
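PFK 1.25 nM, F6P 0.5 mM, ATP 0.1 mM, 0.1 M TEA pH 8.0, 5 mM MgCl2, 0.01% Tween20, 0.1% BSA; 45 min RT. ADP-Glo readout. qHTS titration up to 57 uM; curves fitted, compounds curve-classed.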
BRCA1 expr up – activators of BRCA1 expression | MCF7-BRCA1-FFLuc reporter, luminescence, 48 h; response scale: scaled: vehicle 0%, 10 µM genistein 100% | 380,000 compounds, 1.1% hits | Potency, µM (doses to about 46.1 µM), inactives show at the highest dose activation, hits mostly activators; note: nearly all actives have a fitted effect of over 80% in size
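MCF7 cells carrying a BRCA1-firefly luciferase reporter (2000 cells/well, phenol-red free MEM) were attached for 2 h at 37 °C, then given compounds for 48 h. Luminescence was read 15 min after luciferase reagent; activity normalized to genistein (10 microM) and DMSO.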
PLK1 PBD block – blocks phosphopeptide binding to human PLK1 polo-box domain; P53350; Plk1 PBD binding of FITC phosphopeptide, fluorescence polarization; Potency, µM, without a hit: max response, negative = inhibition, hits mostly inhibitors; 360,000 compounds, 2.8% hits; AID 720504; note: series mostly up to about 57 µM; % is set by controls: 0 for no effect and ±100 for the full control effect; nearly all actives have a fitted effect of over 65% in size
VDR inh – blocks the human vitamin D receptor. P11473. VDR-SRC2-3 peptide fluorescence polarization, 2 h. Potency, µM, inactives show max response, negative = inhibition, most hits filed as inhibitors. 400,000 compounds, 0.93% hits. AID 504847; note: % is set by controls: 0 for no effect and ±100 for the full control effect
Target sequence (P11473 whole entry, looked up): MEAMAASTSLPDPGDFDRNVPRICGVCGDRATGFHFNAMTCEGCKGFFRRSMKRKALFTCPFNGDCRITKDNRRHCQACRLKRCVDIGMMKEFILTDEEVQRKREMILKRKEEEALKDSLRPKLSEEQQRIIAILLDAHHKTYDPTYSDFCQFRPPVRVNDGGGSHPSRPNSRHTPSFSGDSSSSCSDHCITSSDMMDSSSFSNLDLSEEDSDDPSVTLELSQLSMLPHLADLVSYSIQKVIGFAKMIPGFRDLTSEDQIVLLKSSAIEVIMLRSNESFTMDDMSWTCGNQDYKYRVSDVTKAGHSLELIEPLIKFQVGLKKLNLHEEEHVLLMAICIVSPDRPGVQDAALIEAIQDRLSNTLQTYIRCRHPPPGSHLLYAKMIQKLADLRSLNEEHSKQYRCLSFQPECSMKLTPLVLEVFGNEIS
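Fluorescence polarization assay measuring small-molecule disruption of VDR binding to the coregulator peptide SRC2-3. Compounds were pin-transferred (23 nl) into the reagent mix and incubated 2 h at room temperature before reading.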
Starred values were filed as active, the others as inactive; ? = inconclusive; · = not tested or not shown. An excerpt weighted towards active compounds, which were near 3.9% of everything screened. Calls come from the whole dose curve; as a rule, active = well fitted curve in the direction sought with a large enough effect; inconclusive = small, poorly fitted or top-dose-only effect, or another doubt; inactive = no such curve, though single readings can be large; an effect the other way counts as inactive or inconclusive. Potency is the fitted concentration of half-maximal effect.

SMILES | Tb PFK block | BRCA1 expr up | PLK1 PBD block | VDR inh
Cc1nc(C#N)c(N/N=C/c2cccc(Cl)c2)o1 | 0% | 22µM* | -10% | ?
O=C1/C(=C/c2ccc(O)c([N+](=O)[O-])c2)SC(=S)N1Cc1ccccc1 | 6% | -30% | ? | -18%
CC(C)c1ccc(NC(=O)C2=NNC(=O)CC2)cc1 | 1% | 2.2µM* | -6% | 9%
CCCCN1CCC2C=CCC(C(=O)O)C2C1=O (centres undefined) | · | · | · | -21%
O=Cc1ccc(O)c(O)c1 | -14% | -14% | -4% | 11%
O=C(O)c1ccc(-c2nnc(-c3cccc(Br)c3)o2)cc1 | -3% | 2.8µM* | -11% | -15%
O=C(Nc1ccc2c(c1)CCC2)c1cnn2c1NC(c1ccco1)CC2C(F)(F)F (centres undefined) | -1% | 45% | 27µM* | -18%
COc1ccc(/C=C/C(=O)NCCCN2CCCC2)cc1 | -1% | -8% | 1% | -2%
O=C(O)c1ccccc1NSc1ccccc1[N+](=O)[O-] | 2% | -13% | 11µM* | -20%
COc1cc([N+](=O)[O-])cc(/C=N/NC(=O)Cn2nccc2C)c1O | 3% | -31% | 27µM* | ?
NC(=O)C1CCN(c2nc(-c3cc4ccccc4o3)cs2)CC1 | ? | 11µM* | · | -6%
COc1ccc(C(=O)Oc2c(OC)cc(C(=S)N3CCOCC3)cc2OC)cc1OC | -23% | 0% | 21µM* | ?
COc1ccc(-c2c[n+](CC(=O)c3ccccc3)c3n2CCCCC3)cc1 | -2% | -35% | -5% | -6%
COc1cc(C(=O)NC(=S)Nc2ccccc2[N+](=O)[O-])cc(OC)c1OC | 0% | -12% | 21µM* | -20%
N#Cc1c(NC(=O)c2cnn3cccnc23)sc2c1CCCC2 | -9% | 80% | 24µM* | 3%
COc1ccc(C(=O)O)cc1S(=O)(=O)Nc1ccc(C)cc1 | -2% | -2% | -11% | 6%
c1ccc(CNc2ncnc3c2ncn3C2CCCCO2)cc1 (centres undefined) | 3% | 13µM* | 1% | 1%
CCN1C(=O)CS/C1=N\S(=O)(=O)c1ccc(Cl)cc1 | -3% | 9% | -6% | -6%
Cc1cc2nn(-c3cccc4ccccc34)nc2cc1N | 1% | 5% | ? | ?
COc1ccccc1N1CCN(C(=O)Cc2c(C(=O)O)c(C)cn2C)CC1 | · | · | · | 12%
CC(/C=C1\SC(=Nc2cccnc2)NC1=O)=C\c1ccccc1 | -12% | -59% | 27µM* | -22%
Cc1cc(C)n(CC(=O)N2c3ccccc3Sc3ccc(C(F)(F)F)cc32)n1 | -1% | -6% | 0% | -7%
COc1cc(/C=C2/SC(=S)N(Cc3ccccc3)C2=O)cc(Cl)c1O | -17% | -11% | -33% | -25%
O=c1c(-c2cccs2)nc2cncnc2n1Cc1ccc(F)cc1 | · | · | · | -18%
CCCCC[C@H](O)/C=C/[C@@H]1[C@H](C/C=C\CCCC(=O)O)[C@@H](O)C[C@H]1O | · | · | · | 0%
SMILES | Tb PFK block | BRCA1 expr up | PLK1 PBD block | VDR inh
C=C1C(=O)C=C2CN(C(=O)c3ccccc3)[C@@](Cc3ccc(F)cc3)(C(=O)OC)[C@@H]12 | 6% | -81% | 17µM* | ?
NC(=O)c1cc(Cc2ccccc2)sc1NC(=O)c1ccco1 | -9% | 7.9µM* | 17µM* | ?
COc1ccc(-c2cc(=S)ss2)cc1 | · | · | · | 40µM*
Cc1ccc(S(=O)(=O)N(C)C)cc1NC(=O)COC(=O)Cc1ccccc1F | 2% | -2% | 1% | 11%
Cc1ccc(S(=O)(=O)Nc2nnc(CC(C)(C)C)s2)cc1 | 6% | -6% | 27µM* | -25%
O=Cc1sc(=O)n(Cc2cccc(C(=O)O)c2)c1Cl | -4% | 1% | 30µM* | 79µM*
CCCNC(=O)N1C2=NC(C(=O)OC)=C(C(=O)OC)[C@@H]3N(Cc4ccccc4)c4ccccc4[C@]23C[C@H]1CO | · | 18% | -8% | 6%
CC/C=C\C/C=C\C/C=C\CCCCCCCCCC(=O)O | · | · | · | -21%
Cc1ccccc1Nc1cc(C(=O)NC2CCCC2)c2ccccc2n1 | · | · | · | -17%
COc1ccc(Cl)cc1NC(=O)CSc1cn(CC(=O)N2CCCCCC2)c2ccccc12 | · | · | · | 6%
COc1cc(/C=C/C(=O)c2cccs2)cc(OC)c1OC | · | · | · | 13µM*
CCOC(=O)/C(=C\c1ccccc1)C(=O)c1cc(C(C)=O)c(Nc2ccccc2)s1 | -5% | -102% | 1% | ?
